Compound activity from PubChem BioAssay.
TDP1 cell noCPT: qHTS for Inhibitors of human tyrosyl-DNA phosphodiesterase 1 (TDP1): qHTS in cells in absence of CPT; DT40 Tdp1-/- hTDP1 cells, no CPT, ATP luminescence, 48 h; Potency, µM (series often up to 46.2 µM), for the others: at the highest dose activity change, negative = growth inhibition, most hits filed as inhibitors; AID 686978, 2013; 420,000 compounds, 15% hits; note: potency is the fitted concentration of half-maximal effect; nearly all actives have a fitted effect of over 55% in size
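Camptothecin absent (DMSO only). Human TDP1-complemented DT40 knockout cells, 400 cells/well, 37 °C for minimum 48 hr; ATP measured via CellTiter-Glo, 30 min dark incubation, luminescence.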
HT1080NT lethal: kills 2HG-producing HT-1080-NT fibrosarcoma cells | HT-1080-NT fibrosarcoma viability, CellTiter-Glo ATP luminescence, 48 h | Potency, µM (titrated, usually from 46.1 µM), inactives show at the top dose activity, negative = less viability, actives largely listed as cytotoxic | 360,000 compounds, 1.6% hits | AID 686970;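 note: NT is the 2HG producing partner of a matched IDH1 knockdown line; potency is the fitted concentration of half-maximal effect; 0% = DMSO-treated cells and -100% = media-only wells without cells; nearly all actives have a fitted effect of over 55% in size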
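Fibrosarcoma NT cells, 750 per well in 5% FBS RPMI, were exposed to compound for 48 hours. Viability: CellTiter-Glo luminescence.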
HT1080 IDH1KD tx: kills HT-1080 cells with IDH1 knockdown; HT-1080 IDH1 knockdown viability, ATP luminescence, 48 h; Potency, µM (top dose mostly 46.1 µM), without a hit: at the highest dose activity, negative = toxicity, actives largely listed as cytotoxic; 360,000 compounds, 2% hits;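 note: potency is the fitted concentration of half-maximal effect; 0% = DMSO wells and -100% = cell-free medium wells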
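Knockdown cells (IDH1KD HT-1080) received compounds 2 h after plating at 750 cells/well and were kept 48 h at 37 °C in 5% FBS RPMI. A CellTiter-Glo luminescence read gave % activity for curve fitting.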
IL1B secr inh: inflammasome signaling inhibition, IL-1 beta readout | THP-1 LPS/ATP IL-1B secretion, AlphaLISA, 16 h; hits give low values | AID 743279 | activity change, % at 57.5 µM | 360,000 compounds, 4.7% hits; in the data active = activity change below about -50%; inconclusive = mostly about -30% to -49%
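THP-1 cells pretreated 1 hr with compounds (up to 57.5 uM final), then stimulated with LPS (250 ng/mL final) plus ATP (1.25 mM final); secreted IL-1B measured by AlphaLISA after 16 hr, decreased signal indicating inhibition.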
DT40 TDP1 CPT: DT40-hTDP1 cell growth loss with CPT. chicken DT40 Tdp1-/-;hTDP1 cells + 20 nM CPT, ATP luminescence, 48 h. Potency, µM (doses to about 46.2 µM), for inactives: at the top dose activity change, negative = growth inhibition, actives largely listed as inhibitors. 420,000 compounds, 12% hits. AID 686979; note: potency is the fitted concentration of half-maximal effect; nearly all actives have a fitted effect of over 55% in size
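Chicken DT40 Tdp1-/- cells complemented with human TDP1, 400 cells/well, exposed to compounds plus 20 nM camptothecin for at least 48 h at 37 C; viability read as ATP content by CellTiter-Glo luminescence.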
* = called active by the depositor; u = inconclusive; x = no result given. A selection: hits, their analogues and other compounds. The true share with any hit is near 19%. Unless noted, calls come from the whole dose curve; as a rule, active = well fitted curve in the direction sought with a large enough effect; inconclusive = small, poorly fitted or top-dose-only effect, or another doubt; inactive = no such curve, though single readings can be large; an effect the other way counts as inactive or inconclusive. Unless noted, % is set by controls: 0 for no effect and ±100 for the full control effect.

SMILES	TDP1 cell noCPT	HT1080NT lethal	HT1080 IDH1KD tx	IL1B secr inh	DT40 TDP1 CPT
NC(=O)c1c(NC(=O)CS(=O)(=O)c2ccc(Cl)cc2)sc2c1CCCCC2	16.4µM*	x	x	x	23.1µM*
CN1CCc2c(sc(NC(=O)c3ccc(S(=O)(=O)N4CCCCCC4)cc3)c2C(N)=O)C1	11.6µM*	23.1µM*	20.6µM*	-96.1*	18.4µM*
O=S(=O)(Nc1ccc(-c2ccc3nncn3n2)cc1)c1ccc(Cl)s1	-11.3%	-7.0%	-1.7%	26.1	5.6%
COc1ccc(C(=O)N/N=C/c2ccc(OC)c(CSc3ccccn3)c2)cc1	-18.6%	-0.8%	-5.5%	u	-5.1%
C[C@@](N)(C(=O)O)[C@@H]1C[C@@H]1C(=O)O	-18.7%	x	x	x	-17.5%
CCCCCCN1C[C@H](O)[C@@H](n2cc(C3CC3)nn2)C[C@@H]1c1ccc(C)cc1	25.9µM*	0.4%	-1.6%	-4.0	u
CCOC(=O)c1nnc(-c2ccccc2)nc1Sc1c(Cl)cccc1Cl	16.4µM*	u	20.6µM*	-116.1*	20.6µM*
COc1ccc(CN2C(=O)C(CC(=O)NCC3CCCCC3)CC(C(=O)N3CCOCC3)=C2C)cc1 (centres undefined)	-24.8%	15.8%	3.4%	2.9	-9.5%
Cc1nc2ccccc2n1CCc1nc2c3ccccc3nc(SCc3ccc(C#N)cc3)n2n1	-6.3%	x	x	x	-16.4%
CS(=O)(=O)N1CCCCC1c1cc(C(=O)NCc2ccc(Cl)c(Cl)c2)no1 (centres undefined)	u	-2.5%	-7.8%	-4.8	u
COc1ccc(C2CC(=O)Nc3c2c(C)nn3-c2nncc(-c3ccccc3)n2)c(OC)c1OC (centres undefined)	u	x	x	x	-14.0%
C[C@@H]1CN([C@@H](C)CO)S(=O)(=O)c2ccc(Br)cc2O[C@H]1CN(C)C(=O)c1ccccc1	u	-1.3%	8.6%	-24.6	u
CCc1ccc(S(=O)(=O)c2nnn3c2nc(NC(C)C)c2sccc23)cc1	u	x	x	x	20.6µM*
CNC(=O)C[C@H]1C(=O)N(c2ccccc2)C[C@@H]1C	-1.3%	-2.2%	8.8%	2.3	0.3%
CC(=O)N1CCc2c(sc3c2c(=O)n(-c2ccccc2Cl)c(=O)n3C)C1	18.5%	x	x	x	11.8%
CCC(c1nnnn1Cc1ccco1)N(CCc1ccccc1)Cc1cc2cc(C)ccc2[nH]c1=O (centres undefined)	u	-27.2%	u	-51.9*	20.6µM*
CCOc1ccc(CCN2C(=O)C(=O)N([C@@H](CC(C)C)CN3CCC[C@@H]3CN3C(=O)C(=O)NC[C@@H]3Cc3ccccc3)C[C@@H]2CC(C)C)cc1	23.1µM*	u	u	u	u
Cc1oc(-c2ccc(C(=O)NCc3ccccc3)cc2)nc1CS(=O)(=O)c1ccccc1	u	x	x	x	-18.4%
Cc1cc(OCC(=O)N2CCN(c3ccccn3)CC2)cc(C)c1Br	16.4µM*	0.0%	-20.8%	-9.4	u
CN1CCN(CCc2ccc(Cl)c(Cl)c2)CC1	29.9µM*	x	x	x	u
Cc1c(C(=O)NCc2ccccc2C(F)(F)F)sc(=O)n1Cc1ccc(F)cc1	u	-21.1%	-15.6%	-18.3	20.6µM*
O=C(Nc1cc2c(cc1Cl)-c1ccc([N+](=O)[O-])cc1C2=NO)C(F)(F)F	23.1µM*	8.4%	6.5%	-65.0*	u
COc1ccc(C2(O)CCN(CC(=O)Nc3nccs3)CC2)c(OC)c1	-18.0%	0.7%	1.7%	13.5	-3.4%
Cc1nc2[nH]c(=S)n(C)c(=O)c2nc1C	-12.4%	7.1%	19.3%	18.2	-6.7%
COc1ccccc1-c1ccc2c(c1)C(C)(Cc1cc(Cl)ccc1C(F)(F)F)C(=O)N2 (centres undefined)	u	u	u	-17.9	u
SMILES	TDP1 cell noCPT	HT1080NT lethal	HT1080 IDH1KD tx	IL1B secr inh	DT40 TDP1 CPT
O=Cc1cc(Br)c(OC(=O)N2CCOCC2)c(Br)c1	-11.1%	1.8%	-1.9%	13.3	u
Cc1ccc(C(=O)O)cc1NC1(c2ccccc2)C(=O)c2ccccc2C1=O	4.4%	x	x	x	2.4%
Nc1ncnc(Nc2ccccc2Cl)n1	0.2%	15.3%	14.3%	-23.2	0.2%
CC1C(c2ccccc2)=Nn2c(=O)n(-c3ccccc3)c(=O)n21 (centres undefined)	23.1µM*	-1.8%	3.4%	41.1	u
CCCN(CC(=O)Nc1ccccc1C)C(=O)COc1c(Cl)cccc1Cl	-25.3%	0.8%	-6.7%	8.6	-15.0%
N#CC(C#N)=C1NC2(CCCCC2)Cc2ccccc21	-0.1%	-1.0%	-1.7%	4.8	-12.8%
Cc1nc(NCc2ccccc2)c2cc[nH]c2n1	11.6µM*	1.9%	-0.1%	-14.1	u
COc1ccc(NC(=O)c2cccc(Oc3ccc([N+](=O)[O-])cc3Cl)c2)cc1	4.61µM*	u	u	39.0	5.8µM*
Cc1ncc(CN2CCCC(C(=O)Nc3ccc(-c4cccc(F)c4)cc3)C2)n1C (centres undefined)	u	u	u	u	23.1µM*
O=C(Nc1nc2ccccc2s1)C1c2ccccc2Oc2ccccc21	16.4µM*	-23.6%	-28.3%	-4.6	5.8µM*
COc1ccc(CCNC(=O)CN2C(=O)COc3ccc(S(=O)(=O)N4CCOCC4)cc32)cc1OC	18.7%	11.4%	29.2%	0.1	-24.9%
Cc1ccc(S(=O)(=O)NCCC(=O)N2CCN(C/C=C/c3ccccc3)CC2)cc1	14.6µM*	-4.2%	-12.4%	22.1	u
Cc1c(CC(=O)O)c(=O)oc2c(C)c3occ(-c4ccc(Br)cc4)c3cc12	16.4µM*	9.2%	15.5%	0.9	-8.3%
CC(OC(=O)Cn1cnc2c1c(=O)n(C)c(=O)n2C)C(=O)N(C)c1ccccc1 (centres undefined)	-29.0%	-5.9%	-1.2%	47.3	u
CC1(Cc2ccc(OC(F)(F)F)cc2)C(=O)Nc2ccc(S(=O)(=O)NC3CCCCC3)cc21 (centres undefined)	u	13µM*	11.6µM*	-71.6*	u
Cc1ccc(O)c(N=CC2=C(O)c3ccccc3C2=O)c1	23.1µM*	u	u	-0.8	u
Cc1ccc(-c2csc3nc[nH]c(=S)c23)cc1	5.17µM*	u	u	-14.8	3.26µM*
COc1ccc(Cl)cc1NC(=O)c1nnn(CC(=O)Nc2ccc3c(c2)OCO3)c1N	-26.1%	-0.4%	-1.6%	-19.8	-19.9%
CCOC(=O)c1cc2c(=O)n3ccccc3nc2n(CCCOC)c1=NC(=O)c1c(-c2ccccc2Cl)noc1C	4.5%	x	x	x	-1.3%
COc1cccc(-c2nccc(NCCc3c[nH]c4ccc(OC)cc34)n2)c1	u	x	x	x	13µM*
